From PubChem BioAssay (NCI) come the findings set out here.

Compounds without any hit were thinned out: in the full panel of roughly 83,000, 20% have a hit.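 Interpretation: 100, growth as untreated; towards 0, rising growth inhibition; 0, no net growth; 0 to -100, cell death. Compounds scoring below 10 were considered active.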 Values without a mark were called inactive. The source made the active and inactive calls.

In the first test the test system is A549/ATCC NSCLC. Kind of test: NCI-60 one-dose screen, 48 h (100 = growth as untreated, 0 = no growth, -100 = all killed). To be noted: 10 µM unless noted.
Take `C[C@]12O[C@H](C[C@]1(O)CO)n1c3ccccc3c3c4c(c5c6ccccc6n2c5c31)CNC4=O`: the growth is -29.9% (active).
On the same count and under the same terms, in the case of `CSc1nc2ncnc(SC)c2[nH]1` it was 62.3%; in that of `CCc1nc2cc(/C=C/C(=O)NO)ccc2c(=O)n1CCc1ccc(OC)cc1`, 24.1%; in that of `COC(=O)[C@H](Cc1ccc(O)cc1)NC(=O)[C@@H](OC)[C@@H]1Cc2cc3cc(OC4CC(OC5CC(O)C(O)C(C)O5)C(O)C(C)O4)c(C)c(O)c3c(O)c2C(=O)[C@H]1OC1CC(OC2CC(OC3CC(C)(O)C(O)C(C)O3)C(O)C(C)O2)C(O)C(C)O1` (stereo partly drawn), 4.32% (active).
Same read-out and setting: for `Nc1ccc(S(=O)(=O)O)c2cc(S(=O)(=O)O)cc(O)c12` the value was 104%; for `COc1cc(-c2nc(C(=O)NCC(=O)O)nn2-c2ccc(Cl)cc2)cc(OC)c1OC`, 96.6%.
Take `Cc1ccc(NC(=O)c2ccc(CN3CC[C@H](N(C)C)C3)c(C(F)(F)F)c2)cc1Nc1nccc(-c2cncnc2)n1`: the growth is 1.73% (active).
On the same count and under the same terms, in the case of `Cc1cc(Oc2ccccc2)ccc1Nc1ncnc2ccc(-c3cnc(Cl)c(NS(C)(=O)=O)c3)cc12` it was 11%.
Still for that read-out and setting: for `COc1ccc(-n2c(=O)c3ccccc3n(Cc3ccc(C(=O)NO)cc3)c2=O)cc1` the value was 38.6%; for `N#CC1(C#N)C(c2cccs2)NC(c2cccs2)C1(C#N)C#N` (stereo not drawn), 100%.
The same measure, in the same setting: in the case of `CC(C)[C@@H]1CC[C@]2(CO2)[C@@H]2C(=O)OCC(C(=O)O)=C[C@H]21` it was 15.5%.
Turning to `O=C(NO)c1ccc(Cn2c(=O)n(CCc3ccccc3)c(=O)c3ccccc32)cc1`, the growth was 33.6%.
Take `CNC(=O)c1cc(Oc2ccc(NC(=O)Nc3ccc(Cl)c(C(F)(F)F)c3)c(F)c2)ccn1`: the growth is -2.14% (active).
Same read-out and setting: for `COc1cc2c3c(c1)nc(C)n3CCC2` the value was 82%; for `Cc1sc2c(c1C)c(=O)nc1c(-c3nc4ccccc4s3)n[nH]n12`, 97.2%; for `CC(=O)CC1CCCC1c1ccc2ccccc2c1` (stereo not drawn), 95.6%.
The same measure, in the same setting: in the case of `CCn1cc(-c2ccnc3[nH]c(-c4cccc(CN(C)C)c4)cc23)c(-c2ccc(NC(=O)N(C)C)cc2)n1` it was 14.9%; in that of `N[C@@H]1CCCN(c2c(/C=C3\SC(=O)NC3=O)cccc2-c2ccccc2)C1`, 52.6%; in that of `Brc1ccc([I+]c2ccc(Br)cc2)cc1`, 40.5%.
The same measure, in the same setting: in the case of `O=C(NC[C@H](O)CO)c1ccncc1Nc1ccc(I)cc1F` it was 32.2%.
Regarding `N#Cc1c(NC(=O)c2ccco2)[n+]([O-])c2cc(F)c(F)cc2[n+]1[O-]`, the growth is 97.1%.
The same measure, in the same setting: for `COc1cc2ncnc(Oc3cccc(NC(=O)Nc4cc(C(C)(C)C(F)(F)F)on4)c3)c2cc1OC` the value was 33.4%.
Still for that read-out and setting: for `O=C(c1ccc(/C=C/c2n[nH]c3ccccc23)cc1)N1CCNCC1` the value was 22.4%.
Still for that read-out and setting: for `N#CC(C#N)=NO` the value was 73.4%; for `CN1CCC(COc2cnc(-c3cccc(Cn4nc(-c5cccc(C#N)c5)ccc4=O)c3)nc2)CC1`, 48.1%; for `CC(C)OP(=O)(CCC(=O)c1c[nH]c2ccccc12)OC(C)C`, 68.7%.
For the compound `COc1cc(NCCN(CC(C)C)CC(C)C)c2ncc(C)cc2c1`, the growth is 31.7%.
Same read-out and setting: in the case of `O=c1sn(-c2cccc3ccccc23)c(=O)n1Cc1ccccc1` it was 70.7%; in that of `Cc1cc2c(F)c(Oc3ncnn4cc(OC[C@@H](C)OC(=O)[C@H](C)N)c(C)c34)ccc2[nH]1`, 35.8%.
On the same count and under the same terms, in the case of `CCCCN1C(=O)c2cccc3c(-c4ccc5c(c4)ncn5C4CCCCC4)ccc(c23)C1=O` it was 90.8%.
On the same count and under the same terms, in the case of `C=CC(=O)Nc1cc2c(Nc3ccc(F)c(Cl)c3)ncnc2cc1OCCCN1CCOCC1` it was 22.9%; in that of `CCN(CC)CCCC(C)Nc1cc(-c2ccc(C(F)(F)F)cc2)c(C#N)c2nc3ccccc3n12` (stereo not drawn), 17.1%.
`C=CC(=O)Nc1cc(Nc2nccc(-c3cn(C)c4ccccc34)n2)c(OC)cc1N(C)CCN(C)C`: the growth was -43.5% (active).
Consider `O=C(Nc1cnn2ccc(N3CCC[C@@H]3c3cc(F)ccc3F)nc12)N1CC[C@H](O)C1`, for which the growth is 72.4%.
Same read-out and setting: in the case of `S=C(NCc1ccc2c(c1)OCO2)N1CCN(c2ncnc3c2oc2ccccc23)CC1` it was 25.6%.
Same read-out and setting: in the case of `O=C(NOC[C@H](O)CO)c1ccc(F)c(F)c1Nc1ccc(I)cc1F` it was 21.4%.
As for `CC(=O)Oc1ccccc1C(=O)N=C1[Se]CCN1C(=O)c1ccccc1OC(C)=O`, the growth was -52.6% (active).
On the same count and under the same terms, in the case of `COC(=O)CCCNc1c(-c2c(O)c(O)cc3c(O)c(-c4c(C)cc5c(-c6nc7ccccn7c6NCCCC(=O)OC)c(O)c(O)cc5c4O)c(C)cc23)nc2ccccn12` it was 23.4%.
On to `O=C(CNc1nc(-c2ccc(Cl)cc2)cs1)Nc1ccc(-c2nc3ccccc3s2)cc1`, for which the growth was 99%.

For the next test, the system named is 786-0 renal. Described as above. To be noted: 10 µM unless noted.
As for `C[C@]12O[C@H](C[C@]1(O)CO)n1c3ccccc3c3c4c(c5c6ccccc6n2c5c31)CNC4=O`, the growth is -87.5% (active).
For `CSc1nc2ncnc(SC)c2[nH]1`, the growth is 98.9%.
`CCc1nc2cc(/C=C/C(=O)NO)ccc2c(=O)n1CCc1ccc(OC)cc1`: the growth is 21%.
Still for that read-out and setting: in the case of `COC(=O)[C@H](Cc1ccc(O)cc1)NC(=O)[C@@H](OC)[C@@H]1Cc2cc3cc(OC4CC(OC5CC(O)C(O)C(C)O5)C(O)C(C)O4)c(C)c(O)c3c(O)c2C(=O)[C@H]1OC1CC(OC2CC(OC3CC(C)(O)C(O)C(C)O3)C(O)C(C)O2)C(O)C(C)O1` (stereo partly drawn) it was 1.98% (active); in that of `Nc1ccc(S(=O)(=O)O)c2cc(S(=O)(=O)O)cc(O)c12`, 101%.
The same measure, in the same setting: in the case of `COc1cc(-c2nc(C(=O)NCC(=O)O)nn2-c2ccc(Cl)cc2)cc(OC)c1OC` it was 103%; in that of `Cc1ccc(NC(=O)c2ccc(CN3CC[C@H](N(C)C)C3)c(C(F)(F)F)c2)cc1Nc1nccc(-c2cncnc2)n1`, -54.7% (active).
For `Cc1cc(Oc2ccccc2)ccc1Nc1ncnc2ccc(-c3cnc(Cl)c(NS(C)(=O)=O)c3)cc12`, the growth was 16.8%.
Same read-out and setting: for `COc1ccc(-n2c(=O)c3ccccc3n(Cc3ccc(C(=O)NO)cc3)c2=O)cc1` the value was 56.5%; for `N#CC1(C#N)C(c2cccs2)NC(c2cccs2)C1(C#N)C#N` (stereo not drawn), 101%.
On the same count and under the same terms, for `CC(C)[C@@H]1CC[C@]2(CO2)[C@@H]2C(=O)OCC(C(=O)O)=C[C@H]21` the value was 11.6%.
The same measure, in the same setting: in the case of `O=C(NO)c1ccc(Cn2c(=O)n(CCc3ccccc3)c(=O)c3ccccc32)cc1` it was 45%; in that of `CNC(=O)c1cc(Oc2ccc(NC(=O)Nc3ccc(Cl)c(C(F)(F)F)c3)c(F)c2)ccn1`, 3.58% (active); in that of `COc1cc2c3c(c1)nc(C)n3CCC2`, 98.1%.
For `Cc1sc2c(c1C)c(=O)nc1c(-c3nc4ccccc4s3)n[nH]n12`, the growth is 105%.
On the same count and under the same terms, for `CC(=O)CC1CCCC1c1ccc2ccccc2c1` (stereo not drawn) the value was 101%.
Still for that read-out and setting: in the case of `CCn1cc(-c2ccnc3[nH]c(-c4cccc(CN(C)C)c4)cc23)c(-c2ccc(NC(=O)N(C)C)cc2)n1` it was 35.1%; in that of `N[C@@H]1CCCN(c2c(/C=C3\SC(=O)NC3=O)cccc2-c2ccccc2)C1`, 82.8%.
Same read-out and setting: for `Brc1ccc([I+]c2ccc(Br)cc2)cc1` the value was 27.7%.
`O=C(NC[C@H](O)CO)c1ccncc1Nc1ccc(I)cc1F`: the growth is 70.2%.
With `N#Cc1c(NC(=O)c2ccco2)[n+]([O-])c2cc(F)c(F)cc2[n+]1[O-]`, the growth was 98.5%.
For the compound `COc1cc2ncnc(Oc3cccc(NC(=O)Nc4cc(C(C)(C)C(F)(F)F)on4)c3)c2cc1OC`, the growth is 39.5%.
The same measure, in the same setting: for `O=C(c1ccc(/C=C/c2n[nH]c3ccccc23)cc1)N1CCNCC1` the value was 37.7%.
On the same count and under the same terms, in the case of `N#CC(C#N)=NO` it was 99.5%; in that of `CN1CCC(COc2cnc(-c3cccc(Cn4nc(-c5cccc(C#N)c5)ccc4=O)c3)nc2)CC1`, 61.9%; in that of `CC(C)OP(=O)(CCC(=O)c1c[nH]c2ccccc12)OC(C)C`, 109%.
Same read-out and setting: in the case of `COc1cc(NCCN(CC(C)C)CC(C)C)c2ncc(C)cc2c1` it was 91.3%.
On to `O=c1sn(-c2cccc3ccccc23)c(=O)n1Cc1ccccc1`, for which the growth was 107%.
Still for that read-out and setting: for `Cc1cc2c(F)c(Oc3ncnn4cc(OC[C@@H](C)OC(=O)[C@H](C)N)c(C)c34)ccc2[nH]1` the value was 72.3%.
The same measure, in the same setting: for `CCCCN1C(=O)c2cccc3c(-c4ccc5c(c4)ncn5C4CCCCC4)ccc(c23)C1=O` the value was 106%.
Same read-out and setting: for `C=CC(=O)Nc1cc2c(Nc3ccc(F)c(Cl)c3)ncnc2cc1OCCCN1CCOCC1` the value was 2.4% (active); for `CCN(CC)CCCC(C)Nc1cc(-c2ccc(C(F)(F)F)cc2)c(C#N)c2nc3ccccc3n12` (stereo not drawn), -83.3% (active); for `C=CC(=O)Nc1cc(Nc2nccc(-c3cn(C)c4ccccc34)n2)c(OC)cc1N(C)CCN(C)C`, -87.9% (active).
Take `O=C(Nc1cnn2ccc(N3CCC[C@@H]3c3cc(F)ccc3F)nc12)N1CC[C@H](O)C1`: the growth is 91%.
Turning to `S=C(NCc1ccc2c(c1)OCO2)N1CCN(c2ncnc3c2oc2ccccc23)CC1`, the growth was 47.5%.
Same read-out and setting: for `O=C(NOC[C@H](O)CO)c1ccc(F)c(F)c1Nc1ccc(I)cc1F` the value was 71.2%; for `CC(=O)Oc1ccccc1C(=O)N=C1[Se]CCN1C(=O)c1ccccc1OC(C)=O`, -95.8% (active); for `COC(=O)CCCNc1c(-c2c(O)c(O)cc3c(O)c(-c4c(C)cc5c(-c6nc7ccccn7c6NCCCC(=O)OC)c(O)c(O)cc5c4O)c(C)cc23)nc2ccccn12`, 67.6%.
On the same count and under the same terms, in the case of `O=C(CNc1nc(-c2ccc(Cl)cc2)cs1)Nc1ccc(-c2nc3ccccc3s2)cc1` it was 109%.
